# Experimental data reported in the OligoGym collection.
# Target: CDH2
# Experiment: pooled miR-30 sensor sort-seq; sequence = guide strand
# Settings: shRNA
# Further: reference of the scale not given here.
row,Sequence,sensor-assay potency score (higher = more potent)
1,TTCATAGTCAAACACTAACAGG,-1.55
2,ATAACTGTAACAGACACGGTTG,-0.196
3,TTATCTTTAAATTAAGCTGAGC,-0.63
4,TAGTCAAACACTAACAGGGAGT,-0.885
5,TTTATCTTTAAATTAAGCTGAG,-0.626
6,TTGTACTTGTCCAAAAACCAAG,-1.35
7,TTGACCACGGTGACTAACCCGT,-0.441
8,TATTTCTTCAACTTCTGCTGAC,0.204
9,TAAGCTGAGCAAAATCACCATT,-0.593
10,TTGATTGTAAACATGTTGGGTG,0.885

# Target: CDK9
# Experiment: as above
# Settings: shRNA
row,Sequence,sensor-assay potency score (higher = more potent)
1,TTAGCAGCCTTCATGTCCCTAT,-0.0117
2,TTTTAGAAGCTGAAGGATCTTG,-0.461
3,TACCAGAGTGTCACCACACGGT,0.18
4,AAAACATTGCTCAACAGCCCAG,-1.38
5,AAGTACTCGAACATGGACGTCA,0.37
6,TTGACCACATTCTCGTGTTTTA,-0.499
7,TATTTGGAAACTTCATCACAAA,-1.19
8,TGAAGGATCTTGATCTCCCGCA,-0.0916
9,ATTCTCGTGTTTTAGAAGCTGA,0.181
10,TTGATCTCCCGCAAGGCTGTAA,-0.379
11,TTTTCCATCAGCACCTTCTTCA,-0.28
12,TACTCGAACATGGACGTCAGGT,-0.285
13,TAGAAGCTGAAGGATCTTGATC,-0.488
14,TCGAACACCAGGTATATACTAC,-0.813
15,AACTTGACCAAAACATTGCTCA,-0.141
16,TTCTTCAGAGCCACCTTCTGGC,0.0361
17,TTTCTGTGGATGTAGTAGAGGC,-0.227
18,TCTCGTATTTGGAAACTTCATC,-1.02
19,ATCTCTGCCATGATGCACCCAG,-0.791
20,TTGTCGATGAGGTCCAGTGCGT,-0.728
21,TCAAGTTGACCACATTCTCGTG,-0.846
22,TATACTACCCTTGCAGCGGTTA,-0.622
23,TATATACTACCCTTGCAGCGGT,-0.627
24,TTGAACACCTCCCCGAAGGTGC,-0.836

# Target: CDKL2
# Experiment: as above
# Settings: shRNA
row,Sequence,sensor-assay potency score (higher = more potent)
1,TTTCTTTCTTCAACTAAGGAAT,-1.1
2,TTTAGTAACTTGATTTCTCGCA,0.263
3,TTAGATAAAGAAACATTTCTGG,0.295
4,TTTCAGGCAACCTTACTCCAGC,-0.594
5,TTTGTCATCGTCACTTTCTAAG,-0.977
6,TAGTAACTTGATTTCTCGCATT,-0.927
